Key:
[1] = target: Tyrosine-protein kinase SYK (Homo sapiens) (UniProt P43405); conditions: at 10 µM
[2] = target: T1, Mitogen-activated protein kinase kinase kinase 7 (Homo sapiens) (UniProt O43318); conditions: at 1 µM
T1 sequence (whole entry): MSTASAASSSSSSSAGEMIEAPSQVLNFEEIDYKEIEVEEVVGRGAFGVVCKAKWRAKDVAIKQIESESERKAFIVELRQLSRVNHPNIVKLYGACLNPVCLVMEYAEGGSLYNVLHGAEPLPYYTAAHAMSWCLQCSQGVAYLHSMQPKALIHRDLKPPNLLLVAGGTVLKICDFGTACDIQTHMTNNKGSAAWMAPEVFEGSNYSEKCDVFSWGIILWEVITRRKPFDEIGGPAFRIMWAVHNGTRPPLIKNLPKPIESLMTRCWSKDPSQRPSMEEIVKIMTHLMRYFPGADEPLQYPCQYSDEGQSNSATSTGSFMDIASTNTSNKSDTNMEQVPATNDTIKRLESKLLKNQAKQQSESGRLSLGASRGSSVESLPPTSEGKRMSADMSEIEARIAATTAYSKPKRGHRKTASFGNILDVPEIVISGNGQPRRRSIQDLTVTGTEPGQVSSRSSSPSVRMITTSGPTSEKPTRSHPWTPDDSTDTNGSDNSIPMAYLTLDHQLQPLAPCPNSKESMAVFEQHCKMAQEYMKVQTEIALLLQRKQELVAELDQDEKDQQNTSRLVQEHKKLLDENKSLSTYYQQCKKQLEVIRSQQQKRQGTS

[3] = target: T1, Mitogen-activated protein kinase kinase kinase 7 (Homo sapiens); conditions: at 10 µM
[4] = target: T2, Serine/threonine-protein kinase TAO1 (Homo sapiens) (UniProt Q7L7X3); conditions: at 1 µM
T2 sequence (whole entry): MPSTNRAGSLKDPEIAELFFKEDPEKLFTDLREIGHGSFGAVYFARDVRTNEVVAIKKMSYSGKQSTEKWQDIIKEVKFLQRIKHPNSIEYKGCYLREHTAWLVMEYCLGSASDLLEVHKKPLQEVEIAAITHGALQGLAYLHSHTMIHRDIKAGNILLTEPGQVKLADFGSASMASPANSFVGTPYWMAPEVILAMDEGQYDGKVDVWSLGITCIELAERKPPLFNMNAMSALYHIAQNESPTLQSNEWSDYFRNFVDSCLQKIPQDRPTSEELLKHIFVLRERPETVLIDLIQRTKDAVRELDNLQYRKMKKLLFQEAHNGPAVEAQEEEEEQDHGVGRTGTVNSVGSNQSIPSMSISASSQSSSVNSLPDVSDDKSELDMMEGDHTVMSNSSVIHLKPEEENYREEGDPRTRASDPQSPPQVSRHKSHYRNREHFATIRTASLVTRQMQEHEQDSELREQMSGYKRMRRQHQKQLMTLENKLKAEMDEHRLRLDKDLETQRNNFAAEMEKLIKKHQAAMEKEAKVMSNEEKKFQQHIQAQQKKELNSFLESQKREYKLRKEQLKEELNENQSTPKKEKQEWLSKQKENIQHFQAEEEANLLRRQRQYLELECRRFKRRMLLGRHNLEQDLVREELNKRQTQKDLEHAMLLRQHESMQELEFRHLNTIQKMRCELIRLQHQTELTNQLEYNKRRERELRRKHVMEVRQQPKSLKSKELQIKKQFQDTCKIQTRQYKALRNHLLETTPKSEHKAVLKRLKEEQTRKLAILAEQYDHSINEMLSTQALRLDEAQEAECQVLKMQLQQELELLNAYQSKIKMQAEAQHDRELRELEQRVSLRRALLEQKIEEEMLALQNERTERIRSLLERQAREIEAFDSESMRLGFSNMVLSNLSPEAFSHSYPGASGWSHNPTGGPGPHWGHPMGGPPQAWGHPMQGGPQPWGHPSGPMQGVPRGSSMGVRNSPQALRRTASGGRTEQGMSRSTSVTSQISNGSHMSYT

[5] = target: T2, Serine/threonine-protein kinase TAO1 (Homo sapiens); conditions: at 10 µM
[6] = target: T3, Serine/threonine-protein kinase TAO2 (Homo sapiens) (UniProt Q9UL54); conditions: at 1 µM
T3 sequence (whole entry): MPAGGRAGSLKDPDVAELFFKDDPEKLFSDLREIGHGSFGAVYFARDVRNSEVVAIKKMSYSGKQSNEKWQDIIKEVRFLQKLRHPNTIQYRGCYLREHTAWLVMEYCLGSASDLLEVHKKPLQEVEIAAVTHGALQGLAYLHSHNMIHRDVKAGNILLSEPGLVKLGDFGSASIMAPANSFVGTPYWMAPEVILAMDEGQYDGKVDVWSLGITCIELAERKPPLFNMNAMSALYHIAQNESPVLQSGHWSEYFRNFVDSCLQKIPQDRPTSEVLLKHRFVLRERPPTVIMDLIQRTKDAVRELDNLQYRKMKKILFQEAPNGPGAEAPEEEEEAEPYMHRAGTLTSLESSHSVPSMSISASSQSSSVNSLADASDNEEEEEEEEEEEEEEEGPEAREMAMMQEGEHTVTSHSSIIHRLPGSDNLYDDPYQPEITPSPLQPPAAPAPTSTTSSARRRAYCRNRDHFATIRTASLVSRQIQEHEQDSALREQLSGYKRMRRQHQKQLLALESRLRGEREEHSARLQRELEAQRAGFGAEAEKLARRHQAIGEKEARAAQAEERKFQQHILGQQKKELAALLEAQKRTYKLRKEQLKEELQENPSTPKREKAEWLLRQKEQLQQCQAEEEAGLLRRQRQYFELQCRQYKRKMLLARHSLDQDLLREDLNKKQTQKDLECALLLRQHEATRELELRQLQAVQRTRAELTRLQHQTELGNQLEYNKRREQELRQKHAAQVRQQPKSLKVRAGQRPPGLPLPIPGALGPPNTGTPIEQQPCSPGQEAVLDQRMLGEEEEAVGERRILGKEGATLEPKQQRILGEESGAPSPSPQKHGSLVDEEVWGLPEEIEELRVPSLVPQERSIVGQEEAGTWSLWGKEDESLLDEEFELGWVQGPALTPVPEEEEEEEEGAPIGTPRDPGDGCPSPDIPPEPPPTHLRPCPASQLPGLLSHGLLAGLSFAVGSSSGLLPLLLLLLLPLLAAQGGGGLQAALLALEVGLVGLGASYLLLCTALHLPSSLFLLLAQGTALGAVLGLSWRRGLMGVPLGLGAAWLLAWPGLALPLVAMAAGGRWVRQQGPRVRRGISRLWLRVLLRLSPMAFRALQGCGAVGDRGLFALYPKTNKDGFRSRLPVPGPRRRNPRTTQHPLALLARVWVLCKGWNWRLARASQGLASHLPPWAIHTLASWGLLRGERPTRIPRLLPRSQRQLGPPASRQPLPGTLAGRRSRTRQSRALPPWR

[7] = target: T3, Serine/threonine-protein kinase TAO2 (Homo sapiens); conditions: at 10 µM
[8] = target: T4, Serine/threonine-protein kinase TAO3 (Homo sapiens) (UniProt Q9H2K8); conditions: at 1 µM
T4 sequence (whole entry): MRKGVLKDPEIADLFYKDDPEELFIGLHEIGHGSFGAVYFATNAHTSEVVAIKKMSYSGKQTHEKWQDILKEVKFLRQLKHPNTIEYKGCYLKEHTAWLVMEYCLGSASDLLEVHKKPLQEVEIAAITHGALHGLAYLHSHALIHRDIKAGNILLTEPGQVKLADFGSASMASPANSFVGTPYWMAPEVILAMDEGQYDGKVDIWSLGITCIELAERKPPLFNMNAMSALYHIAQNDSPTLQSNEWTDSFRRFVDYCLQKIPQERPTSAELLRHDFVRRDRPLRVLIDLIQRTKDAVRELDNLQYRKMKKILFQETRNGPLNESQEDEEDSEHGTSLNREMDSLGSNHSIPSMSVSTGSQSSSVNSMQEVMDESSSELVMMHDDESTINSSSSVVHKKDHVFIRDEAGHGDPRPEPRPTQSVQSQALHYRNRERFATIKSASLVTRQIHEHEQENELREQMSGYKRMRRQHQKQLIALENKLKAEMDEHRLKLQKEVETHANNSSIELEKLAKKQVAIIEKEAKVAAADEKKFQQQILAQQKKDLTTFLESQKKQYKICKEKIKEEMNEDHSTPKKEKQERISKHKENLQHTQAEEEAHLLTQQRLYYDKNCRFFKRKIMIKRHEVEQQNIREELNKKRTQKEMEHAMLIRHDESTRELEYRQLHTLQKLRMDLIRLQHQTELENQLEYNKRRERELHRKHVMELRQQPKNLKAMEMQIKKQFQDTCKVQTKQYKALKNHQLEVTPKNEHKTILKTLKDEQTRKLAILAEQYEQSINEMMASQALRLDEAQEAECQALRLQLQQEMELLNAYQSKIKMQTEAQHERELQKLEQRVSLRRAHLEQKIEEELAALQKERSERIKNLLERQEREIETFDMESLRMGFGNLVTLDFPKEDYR

[9] = target: T4, Serine/threonine-protein kinase TAO3 (Homo sapiens); conditions: at 10 µM
[10] = target: T5, Serine/threonine-protein kinase TBK1 (Homo sapiens) (UniProt Q9UHD2); conditions: at 1 µM
T5 sequence (whole entry): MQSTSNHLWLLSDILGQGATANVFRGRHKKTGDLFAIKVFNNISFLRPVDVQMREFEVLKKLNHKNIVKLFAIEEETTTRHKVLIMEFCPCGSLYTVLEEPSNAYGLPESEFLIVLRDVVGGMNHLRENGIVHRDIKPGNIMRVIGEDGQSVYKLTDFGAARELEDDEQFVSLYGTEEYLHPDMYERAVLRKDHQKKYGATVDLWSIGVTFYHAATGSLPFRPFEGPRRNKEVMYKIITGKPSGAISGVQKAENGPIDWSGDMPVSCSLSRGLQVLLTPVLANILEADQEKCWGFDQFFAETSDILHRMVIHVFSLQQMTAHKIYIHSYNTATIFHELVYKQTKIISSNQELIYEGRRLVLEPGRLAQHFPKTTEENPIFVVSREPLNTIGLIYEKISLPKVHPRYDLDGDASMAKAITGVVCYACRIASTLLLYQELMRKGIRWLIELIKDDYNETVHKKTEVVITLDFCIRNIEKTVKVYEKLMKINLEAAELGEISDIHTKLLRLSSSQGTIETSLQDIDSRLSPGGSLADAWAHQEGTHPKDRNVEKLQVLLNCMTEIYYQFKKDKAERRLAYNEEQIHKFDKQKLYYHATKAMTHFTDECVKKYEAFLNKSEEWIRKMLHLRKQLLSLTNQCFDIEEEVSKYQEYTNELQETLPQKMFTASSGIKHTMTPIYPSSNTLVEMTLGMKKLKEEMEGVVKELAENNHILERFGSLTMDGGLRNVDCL

Compound	residual activity [1]	residual activity [2]	residual activity [3]	residual activity [4]	residual activity [5]	residual activity [6]	residual activity [7]	residual activity [8]	residual activity [9]	residual activity [10]
O=[N+]([O-])c1ccc(-c2nc(-c3ccc(F)cc3)c(-c3ccncc3)[nH]2)cc1	107%	104%	91%	97%	91%	109%	103%	98%	96%	87%
CCOc1cc2ncnc(Nc3cccc(Br)c3)c2cc1OCC	58%	95%	83%	86%	73%	101%	84%	100%	81%	70%
Nc1n[nH]c2nnc(-c3c(-c4ccccc4)nn4ccccc34)cc12	110%	90%	77%	87%	56%	90%	50%	87%	40%	75%
O=c1c2ccccc2[nH]c(=S)n1CCN1CCC(=C(c2ccc(F)cc2)c2ccc(F)cc2)CC1	68%	97%	83%	109%	88%	107%	79%	109%	86%	91%
O=Nc1c(-c2c(O)[nH]c3ccccc23)[nH]c2ccccc12	60%	64%	71%	83%	39%	75%	26%	85%	28%	9%
COc1ccc(OC)c2c(=S)c3ccccc3[nH]c12	96%	95%	81%	82%	91%	90%	87%	96%	90%	82%
COc1ccc(CNc2nc(N(CCO)CCO)nc3c2ncn3C(C)C)cc1	114%	92%	82%	96%	81%	96%	95%	92%	71%	69%
COc1cc2ncnc(Nc3ccc(Oc4ccccc4)cc3)c2cc1OC	111%	96%	95%	106%	92%	110%	106%	103%	91%	72%
O=C1NC(=O)c2c1c1c3ccccc3[nH]c1c1[nH]c3cc(Br)ccc3c21	79%	94%	84%	92%	92%	103%	92%	93%	94%	75%
Cc1ccc(NC2=CC(=O)c3sc(C)nc3C2=O)cc1	113%	86%	89%	91%	77%	95%	88%	94%	93%	77%
O=C(Nc1cccc(Nc2nccc(Nc3cccc(C(F)(F)F)c3)n2)c1)C1CC1	75%	105%	99%	95%	56%	92%	29%	104%	67%	78%
N#CCCc1ccc2c(c1)-c1[nH]c3ccc([N+](=O)[O-])cc3c1CC(=O)N2	41%	57%	21%	58%	24%	64%	52%	56%	41%	38%
CC[n+]1c(/C=C/N(C)c2ccccc2)n(-c2ccccc2)c2ccc(-c3nc4ccccc4s3)cc21	46%	100%	102%	93%	78%	100%	60%	95%	62%	104%
O=C1NC(=O)/C(=C/c2ccc3c(c2)OC(F)(F)O3)S1	73%	96%	88%	100%	74%	113%	105%	103%	66%	80%
CC(=O)O/N=C1\C(=C2\C(=O)Nc3cc(Br)ccc32)Nc2ccccc21	40%	91%	85%	89%	79%	81%	83%	96%	86%	57%
CC(=O)c1ccc(N2CCOCC2)cc1O	101%	93%	90%	103%	95%	92%	94%	101%	91%	74%
CC(C)n1cnc2/c(=N/c3cccc(Cl)c3)nc(NCCO)[nH]c21	56%	77%	24%	87%	59%	70%	63%	93%	54%	57%
CCN(CC)C(=O)c1ccc(Nc2nc(OCC3CCCCC3)c3nc[nH]c3n2)cc1	13%	47%	7%	52%	10%	51%	6%	70%	16%	15%
CO[C@H]1[C@@H](OC)C[C@H](C)[C@@H](OC)C2=CC(=O)C=C(NC(=O)/C(C)=C/C=C/[C@H](OC)[C@@H](OC(N)=O)/C(C)=C/[C@@H]1C)C2=O	87%	96%	94%	98%	89%	99%	93%	107%	95%	77%
Cc1nc2cc3nc(-c4cccs4)cnc3cc2n1C	93%	96%	100%	111%	100%	113%	98%	98%	95%	105%
